Results taken from PubChem BioAssay AID720604 (Broad Institute, 2013).
Measured potencies and affinities stand elsewhere. Inconclusive results are not listed. Active and inactive are the calls of the source.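 The calls were made as follows: active = compound lowering viability with a fitted half-effect dose within twice the top dose in every timed run; inconclusive = timed runs disagree on the call; inactive = inactive in every run, including a rising signal.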

Assay: cytotoxicity in primary human umbilical endothelium – cell-based, CellTiter-Glo ATP luminescence, 8/24/48 h, dry powder, cytotoxicity control for HRAS target identification, dose response (AID 720604)
Conditions: HUVEC viability, 8-48 h; series mostly up to 35 µM

Structure (SMILES)	outcome
Cc1onc(C(=O)N2CCN(C(c3ccncc3)c3ccncc3)CC2)c1[N+](=O)[O-]	inactive
Cc1onc(C(=O)N2CCN(C(c3ccc(Cl)cc3)c3ccc(Cl)cc3)CC2)c1[N+](=O)[O-]	inactive
